Legend:
[1] = tested on: Vero E6 infected with SARS-CoV-2; experiment: morphology score (similarity to uninfected cells); higher = more like uninfected cells; conditions: 24 h
[2] = tested on: Vero E6 infected with SARS-CoV-2; experiment: SARS-CoV-2 infection rate relative to infected DMSO; higher = more infection, active = 60 or less; conditions: 24 h

| SMILES | morphology score [1] | SARS-CoV-2 infection rate [2] |
| --- | --- | --- |
| Oc1ccc(Cl)c2cccnc12 [cloxyquin] (10 µM) | -0.13 | 109% (inactive) |
| c1ccc(C2CN3CCSC3=N2)cc1 (centres undefined) [tetramisole] (10 µM) | 0.191 | 104% (inactive) |
| CC(=O)Nc1ccc(C(=O)Nc2ccccc2N)cc1 [tacedinaline] (0.833333 µM) | -0.0863 | 110% (inactive) |
| CCN1/C(=C/C(C)=O)Sc2ccc(OC)cc21 (10 µM) | -0.0524 | 108% (inactive) |
| Cc1cc(C2CCCCC2)n(O)c(=O)c1 [ciclopirox] (0.833333 µM) | 0.0975 | 96.5% (inactive) |
| Nc1ncnc2c1ncn2[C@@H]1O[C@@H]2COP(=O)(O)O[C@H]2[C@H]1O [cyclic-AMP] (10 µM) | 0.255 | 86.5% (inactive) |
| CN(CC[C@@H](Oc1ccc(-c2ccccc2)cc1)c1ccc(F)cc1)CC(=O)O (10 µM) | 0.036 | 108% (inactive) |
| COc1cc2ncnc(Nc3cccc(Cl)c3F)c2cc1OC(=O)N1CCN(C)C[C@H]1C (10 µM) | -0.178 | 114% (inactive) |
| CN1CCCC(CN2c3ccccc3Sc3ccccc32)C1 (centres undefined) [mepazine] (10 µM) | 0.538 | 60.5% (inactive) |
| Cc1ccc(Oc2ccccc2-c2csc(N=C3NCCCN3)n2)c(C)c1 [abafungin] (10 µM) | 0.0754 | 100% (inactive) |
| CCCCCCCCCCCCCC[C@@H](O)[C@@H](O)[C@@H](N)CO [phytosphingosine] (10 µM) | -0.0786 | 108% (inactive) |
| CN1C(C(=O)Nc2ccccn2)=C(O)c2sccc2S1(=O)=O [tenoxicam] (10 µM) | -0.0614 | 108% (inactive) |

Source: the supplement of paper PMC13380429
